{
  "source": "PubChem BioAssay (NCATS)",
  "note": "Unmarked numbers belong to inactive results. Active and inactive are the calls of the source. Calls come from the whole dose curve; as a rule, active = well fitted inhibition curve with a large enough effect; inconclusive = small, poorly fitted or top-dose-only effect; inactive = flat fitted curve, though single readings scatter.",
  "data": [
    {"target": "Phosphoglycerate kinase, glycosomal (Trypanosoma brucei brucei) (UniProt P07378)", "sequence (P07378 whole entry, looked up)": "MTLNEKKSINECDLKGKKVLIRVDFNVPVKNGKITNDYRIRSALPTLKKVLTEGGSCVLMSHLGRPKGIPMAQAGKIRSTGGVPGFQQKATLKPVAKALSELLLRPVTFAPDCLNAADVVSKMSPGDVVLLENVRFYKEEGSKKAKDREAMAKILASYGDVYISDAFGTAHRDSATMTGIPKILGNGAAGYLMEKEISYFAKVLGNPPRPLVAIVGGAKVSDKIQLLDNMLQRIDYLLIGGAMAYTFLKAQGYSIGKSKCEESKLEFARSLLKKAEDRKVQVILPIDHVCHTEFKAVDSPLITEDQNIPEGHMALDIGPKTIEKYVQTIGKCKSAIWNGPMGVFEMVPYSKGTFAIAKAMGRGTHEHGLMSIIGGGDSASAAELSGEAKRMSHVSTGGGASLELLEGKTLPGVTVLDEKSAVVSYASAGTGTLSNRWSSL", "test": "qHTS Validation Assay to Find Inhibitors of Phosphoglycerate Kinase (AID 504547);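 note: control wells lack PGK and mark full inhibition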", "conditions": "enzymatic PGK inhibition, coupled luminescence read-out; series mostly up to 57.5 µM; activity, negative = inhibition: at the top concentration", "description": "NIH Molecular Libraries Probe Production Network [MLPCN]\nNIH Chemical Genomics Center [NCGC]\nPI Name: Malcolm Walkinshaw, University of Edinburgh\nSeveral species of the Trypanosomatidae family of parasitic protozoans cause a spectrum of diseases\nthroughout the tropical and subtropical world. Sleeping sickness, caused by two subspecies of Trypanosoma brucei, is endemic to areas of sub-Saharan Africa, while Chagas disease, a manifestation of Trypanosoma cruzi infection, is prevalent throughout Central and South America. In addition, many species of Leishmania are responsible for a range of cutaneous and visceral diseases, causing ulcers, destructive lesions and kalaazar, a lethal infection of the viscera. Collectively, these organisms infect 30 million people worldwide (~500 million live in endemic areas), and account for ~130,000 deaths annually. Given their debilitating and prevalent nature, trypanosomatid parasites impose a heavy medical, economic and social burden on entire populations, primarily in the developing world. The problem is further exacerbated by the fact that existing treatments have progressed little in the past 50 years, and current drugs show high toxicity and poor efficacy.\nBlood-stream stages of T. brucei are entirely dependent on glycolysis as a source of ATP, and the tricarboxylic acid cycle and oxidative phosphorylation are both repressed. Glycolysis in axenically cultured T. cruzi, representing the intracellular pathogenic stage, is also essential for these parasites. […] Previous studies have shown that the glycolytic enzyme, phosphoglycerate kinase (PGK), is a viable target for drugs to kill these parasites.\nNCGC Assay Protocol Summary:\nBriefly, 3ul of substrate/PGK buffer (columns 1,2,5-48) are dispensed into Greiner white solid bottom 1536-well assay plates; columns 3-4 receive only TEA buffer as 0x PGK controls. Compounds are then transferred via Kalypsys pin tool equipped with 1536-pin array (10nl slotted pins, V&P Scientific, San Diego, CA). Following addition of compound, 1ul of GAPDH (100nM final concentration, all columns) is added to initiate the reaction (this upstream coupling enzyme is necessary for in-well production of PGK substrate, 1,3-bisphosphoglycerate (1,3-BPG), which is unstable and not commercially available). The plates are then incubated at room temperature for 60 minutes. Kinase-Glo Plus reagent is added (2ul) and plates incubated for 10 minutes, before being transferred to a ViewLux high-throughput CCD imager (PerkinElmer) wherein single end-point measurements of luminescence are acquired using a clear filter. All reagents are diluted in an assay buffer consisting of 100mM TEA (pH 7.6), 5mM MgCl2 and 0.01% Tween-20.", "units": {"activity, negative = inhibition": "%"}, "values": [
      {"compound": "CC(C)(C)NCC(O)c1ccccc1Cl", "note": "(centres undefined)", "activity, negative = inhibition": 7.37},
      {"compound": "CCC1(c2ccc(N)cc2)CCC(=O)NC1=O", "note": "(centres undefined)", "activity, negative = inhibition": 5.26},
      {"compound": "CC(C)c1cccc(C(C)C)c1O", "activity, negative = inhibition": 9.04},
      {"compound": "NCCc1ccc(O)cc1", "activity, negative = inhibition": 0.0707},
      {"compound": "CC(C)N(CCC(C(N)=O)(c1ccccc1)c1ccccn1)C(C)C", "note": "(centres undefined)", "outcome": "inactive"},
      {"compound": "O=c1[nH]oc2c1CCNC2", "activity, negative = inhibition": 5.59},
      {"compound": "Cc1ncsc1CCCl", "activity, negative = inhibition": 10.5},
      {"compound": "CC(NC(C)(C)C)C(=O)c1cccc(Cl)c1", "note": "(centres undefined)", "activity, negative = inhibition": -2.12},
      {"compound": "O=C(O)CCCc1ccc(N(CCCl)CCCl)cc1", "activity, negative = inhibition": 6.68},
      {"compound": "O=C(CCCN1CCC2(CC1)C(=O)NCN2c1ccccc1)c1ccc(F)cc1", "activity, negative = inhibition": 7.67},
      {"compound": "CN1C(=O)CCS(=O)(=O)C1c1ccc(Cl)cc1", "note": "(centres undefined)", "activity, negative = inhibition": 8.65},
      {"compound": "O=P1(N(CCCl)CCCl)NCCCO1", "note": "(centres undefined)", "activity, negative = inhibition": 5.24},
      {"compound": "C=C(C)[C@H]1CN[C@H](C(=O)O)[C@H]1CC(=O)O", "activity, negative = inhibition": 0.512},
      {"compound": "COc1ccc2c(c1OC)C(=O)O[C@H]2[C@@H]1c2cc3c(cc2CCN1C)OCO3", "activity, negative = inhibition": 8.76}
    ]}
  ]
}
